This passage reports Potency results from PubChem BioAssay AID686978 (National Center for Advancing Translational Sciences (NCATS), 2013).

Screen size: about 420,000 compounds; about 64,000 (15%) were called active. Roughly 27% stayed inconclusive and do not appear here. The call rests on the fitted dose curve; in most records, active means well fitted inhibition curve with a large enough effect; inconclusive means small, poorly fitted or top-dose-only effect; inactive means flat fitted curve, though single readings scatter. The list is a sample of the results. A call without a number means that no potency is given here.
Potency means the concentration at half of the fitted maximal effect.

A short description of this assay: qHTS for Inhibitors of human tyrosyl-DNA phosphodiesterase 1 (TDP1): qHTS in cells in absence of CPT. Further: nearly all actives have a fitted effect of over 55% in size. The settings on record: DT40 Tdp1-/- hTDP1 cells, no CPT, ATP luminescence, 48 h; activity change, negative = growth inhibition: at 46.2 µM (top of the series). The source says: Human tyrosyl-DNA phosphodiesterase 1 (TDP1) is a novel repair gene, and we propose to use it as a new target for anticancer drug development. TDP1 is not an essential protein, but under treatment with topoisomerase I poison (camptothecin: CPT), TDP1 works as a critical factor for cell survival. To directly identify novel TDP1 inhibitors active in a cellular environment, we have knocked-out the Tdp1 gene in chicken DT40 cells (Tdp1-/-) and generated a complemented counterpart cells that contains a stable transfection of the human TDP1 gene (Tdp1-/-;hTDP1 cells). For the primary screen, Tdp1-/-;hTDP1 cells will be exposed to small molecules in the presence or absence of CPT, and their growth kinetics will be evaluated after 48 hours by measuring ATP activity. […] The hit compounds will then be evaluated in the presence or absence of CPT using Tdp1-/- cells. […] In tertiary assays, biochemical gel-based assays will be used to assess whether the hit compounds specifically target TDP1.
To this end, we have screened this cell line against the MLSMR in two primary screens. In one screen we add CPT and in the other we screen in the absence of CPT; this AID represents the screen where CPT was absent.
NIH Chemical Genomics Center [NCGC]
NIH Molecular Libraries Probe Centers Network [MLPCN]
Assay Submitter (PI): Yves Pommier, NCI
DT40-hTDP1 cells without 20 nM Camptothecin (add 20 microL of DMSO in 1 L of cell culture medium) were dispensed at 400 cells/5microL/well in tissue culture treated 1536-well white wall/solid bottom assay plates (Greiner Bio-One North America, NC, U.S.A.) using a Multidrop Combi 8 channel dispenser (Thermo Fisher, Waltham, MA, USA). 23 nL compounds and controls were transferred using the pin tool (Kalypsys, San Diego, CA, USA) to the assay plates. The assay plates were then incubated at 37 masculineC for a minimum 48 hr. Three microL of Cell Titer Glo solution was added to the plates and incubated at RT in dark for 30 min. Luminescence was read using ViewLux (Perkin Elmer) with 1 sec exposure slow speed, high gain and 2x binning.
Regarding `COCC1CCN(C(=O)C2CCC(=O)N(CC3CCCCC3)C2)CC1` (stereo not drawn), the Potency result is “inactive”. For `COCc1cc(=O)n2[nH]c(C)c(-c3ccccc3)c2n1` the value was “inactive”; for `CCOC(=O)N1CCN(C(c2cccnc2)c2ccc3cccnc3c2O)CC1` (stereo not drawn), 1.64 µM (active); for `COc1ccc(CCn2c(NCCCN3CCOCC3)nc3c2c(=O)[nH]c(=O)n3C)cc1`, “inactive”. With `Cc1cc(Br)ccc1NC(=O)CCCOc1cc(=O)n(C)c2ccccc12`, the Potency was 25.9 µM (active). On to `Fc1ccc(CNc2nc3ccccc3n3nnnc23)cc1`, for which the Potency entry is “inactive”.

Regarding `O=C(COc1ccc(Cl)cc1)Nc1ccc2oc(=O)ccc2c1`, the Potency entry is “inactive”. With `CCOC(=O)N1C(=O)C[C@](Sc2ccc(C)cc2)(C(=O)OC)[C@H]1c1ccccc1`, the Potency entry is “inactive”. As to `Cc1noc(C)c1C(=O)Nc1ccccn1`, the Potency result was “inactive”. Turning to `CCOC(=O)[C@]12CCCC=C1N(CCC1=CCCCC1)C(=O)[C@H](CC(=O)N1CCSCC1)C2`, the Potency is 16.4 µM (active).

As to `CC1CCN(C2=NC(=O)/C(=C/c3cn[nH]c3-c3ccccc3)S2)CC1`, the Potency is 14.6 µM (active). On to `COc1ccc(NC(=S)N2CCc3cc(OC)c(OC)cc3C2)cc1`, for which the Potency entry is “inactive”. For `O=C(CSc1nnc(-c2ccco2)o1)NCC(=O)c1ccccc1` the value was “inactive”; for `CCOC(=O)CSc1nnc(CNC(=O)Cc2ccccc2)n1-c1ccccc1OC`, “inactive”. Take `COc1ccc(N)cc1NC(=O)CN1CCOCC1`: the Potency entry was “inactive”. Take `COc1cc(/C=C(\C#N)c2nc3ccccc3[nH]2)ccc1O`: the Potency was 23.1 µM (active). Regarding `CCCCOCCCNC(=O)C[C@@H]1C[C@@]2(C(=O)OCC)CCCC=C2N(CCC2=CCCCC2)C1=O`, the Potency was 18.4 µM (active). As to `COC(=O)c1ccccc1NC(=O)c1cc(-c2ccccc2O)no1`, the Potency result was “inactive”. With `COCCn1c(=O)c(-c2cccs2)nc2cncnc21`, the Potency entry was “inactive”. Turning to `CC1CCCCN1CCCNC(=O)Cn1ncc2c([nH]c3ccccc32)c1=O` (stereo not drawn), the Potency result was “inactive”.

Take `COc1ccccc1NC(=O)c1ccc(N2CC3CC(C2)c2cccc(=O)n2C3)c(NC(=O)c2cccnc2)c1` (stereo not drawn): the Potency entry was “inactive”. As for `CC(=O)Nc1ccc2c3c(ccc([N+](=O)[O-])c13)CC2`, the Potency result was “inactive”.

Take `C=CCC[C@@H](CCCCC)OC(=O)/C=C/[C@@H](O)[C@H](O)C[C@H](O)CC=C`: the Potency was 18.4 µM (active). For the molecule `CC1CCCCC1NC(=O)CSc1nnc(-c2ccncc2)n1CCCN(C)C` (stereo not drawn), the Potency entry is “inactive”. Turning to `CCCOc1ccc(C2NC(=O)NC(c3ccccc3)=C2C(C)=O)cc1OCC` (stereo not drawn), the Potency is 23.1 µM (active).

On to `CCOC(=O)[C@@H]1[C@H]2COc3cc(OC)ccc3[C@@H]2N2C(=O)N(c3cccc(C)c3)C(=O)[C@@]12C`, for which the Potency result was “inactive”. On to `COC(=O)CC1Oc2ccccc2-n2cc(-c3ccccc3)nc21` (stereo not drawn), for which the Potency is 20.6 µM (active). For `CCCCN(C(=O)COc1ccc(NC(C)=O)cc1)C1CCS(=O)(=O)C1` (stereo not drawn), the Potency entry was “inactive”. Regarding `O=C(O)C1CCCN1S(=O)(=O)c1ccc2c(c1)CCC2` (stereo not drawn), the Potency entry is “inactive”. Consider `COc1ccc(-c2csc(NC3OC(=O)c4ccccc43)n2)cc1` (stereo not drawn), for which the Potency is 6.51 µM (active). For the molecule `COc1ccc(COC(=O)N/N=C(\C)CC(=O)Nc2ccc(Cl)cc2)cc1`, the Potency entry was “inactive”. For `CCCc1nn2c(=O)cc(COC(=O)c3ccc(NC(=O)C(C)Oc4ccccc4)cc3)nc2s1` (stereo not drawn) the value was “inactive”. For the molecule `O=C(COc1cccc2c1CCNC2=O)NC1CCCCC1`, the Potency entry is “inactive”. With `COC(=O)c1ccc(OCC(=O)NC(C)(C)C)cc1`, the Potency entry was “inactive”. `Cc1ccc2cccc(NC(=O)C(C)Oc3ccc(C)c(C)c3)c2n1` (stereo not drawn): the Potency entry is “inactive”. For the molecule `O=C(CN1C(=O)NC2(CCCCCC2)C1=O)NCc1cccs1`, the Potency result is “inactive”. With `CC1CN(c2cc(=O)n(-c3cccc(Br)c3)c(=O)[nH]2)CC(C)O1` (stereo not drawn) the entry was “inactive”.

Regarding `CC(CC(=O)N1CCN(c2ccccc2)CC1)c1ccccc1` (stereo not drawn), the Potency result was “inactive”. For `CCc1nnc(NC(=O)CSc2nc3c(c(=O)n2-c2ccccc2OC)SCC3)s1` the value was “inactive”; for `COc1ccc(NC(=O)CCS(=O)(=O)c2cc3c(cc2Cl)NC(=O)CO3)cc1OC`, “inactive”. Regarding `CCOc1ccc(NC(=O)CC2C(=O)N(c3ccccc3)C(=O)N2CCOC)cc1` (stereo not drawn), the Potency entry was “inactive”. Turning to `O=C(O)Cc1sc(-c2ccc(C(=O)O)cc2)nc1-c1ccccc1`, the Potency result is “inactive”. For `CO[C@H]1[C@@H](O)[C@H](N)[C@@H](O[C@H]2O[C@H]([C@H](C)N)CC[C@H]2N)[C@H](O)[C@@H]1N(C)C(=O)CN` the value was “inactive”; for `Cc1cccc(N=Nc2c(O)[nH]c3ccc(F)cc23)c1`, “inactive”. `CCOC(=O)c1ccc(NC(=O)c2c(NCc3ccccc3)[nH]c(=O)[nH]c2=O)cc1`: the Potency entry was “inactive”. For `COC(=O)[C@]1(C)CCC[C@@]2(C)C3CC[C@]4(OC(C)=O)C[C@@]3(CCC21)CC4=NO` (stereo partly drawn) the value was 16.4 µM (active); for `Cc1nn2cc(-c3ccc(Cl)cc3)cnc2c1Br`, “inactive”. For `O=C(CSc1nc2[nH]c(=O)[nH]c(=O)c2s1)Nc1cccc(F)c1`, the Potency result is “inactive”. `CC(=O)c1ccc(S(=O)(=O)N2CCC(Oc3ccc(-n4cnnn4)cc3)CC2)cc1`: the Potency entry is “inactive”. For `Cc1ccc(S(=O)(=O)N2CCOCC2)cc1NC(=O)CSc1nnc(N)s1` the value was “inactive”; for `O=C(NCc1cccnc1)c1cccnc1Sc1ccc(Cl)cc1`, “inactive”. For `CCOC(=O)c1cccc(NC(=O)CCc2c(C)nc3ncnn3c2C)c1`, the Potency entry was “inactive”. Regarding `NC(=O)C1CCN(C(=O)c2ccc(-c3ccccc3)cc2)CC1`, the Potency result was “inactive”.
